Source: PubChem BioAssay
Hits are enriched below; roughly 19% of the tested compounds scored in any of these assays.
IL1B secr inh = inhibitors of inflammasome signaling (IL-1 beta secretion) | THP-1 LPS/ATP IL-1B secretion, AlphaLISA, 16 h; active compounds read low | activity change, % at 57.5 µM | actives 4.7% (n = 360,000) | AID 743279; in the data active = activity change below about -50%; inconclusive = mostly about -30% to -49%; note: % is set by controls: 0 for no effect and ±100 for the full control effect
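Secreted IL-1B measured by AlphaLISA bead assay after 16 h compound exposure of THP-1 cells; compounds (final up to 57.5 uM) added 1 h before LPS (250 ng/mL) and ATP (1.25 mM) stimulation; lower signal means less secretion.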
BCR signal inh = blocks chronic active B-cell receptor signaling; Potency, µM (titrated, usually from 46.1 µM), without a hit: at the highest dose activity change, negative = inhibition, most hits filed as inhibitors; AID 493014; actives 0.05% (n = 340,000); ABC-DLBCL IkBa-CBG/CBR reporter, luminescence ratio, 4 h; active = well fitted inhibition curve with a large enough effect in the signal ratio, with a control signal flat, not every such curve was filed as active; inconclusive = small, poorly fitted or top-dose-only effect, or effect the other way, or a change in a side signal; the % refers to the signal ratio;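 note: potency is the fitted concentration of half-maximal effect; plate controls were basal doxycycline-induced cells for no effect and cells given 10 µM MG132 for full effect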
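TMD8 ABC-DLBCL cells carrying doxycycline-inducible green luciferase fused to IkappaBalpha plus unfused red luciferase were exposed to compounds (up to 46 uM) for 4 hrs at 37C. Activity came from the overlap-corrected green/red luminescence ratio.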
SW480 rerep = induces DNA re-replication in SW480 colon adenocarcinoma cells. Potency, µM (highest dose often 46.1 µM), inactives show at the highest dose re-replication activation, most hits filed as activators. SW480 DNA re-replication, Hoechst DNA content imaging, 48 h. actives 1.8% (n = 340,000); note: potency is the fitted concentration of half-maximal effect; % of control where 0% means no effect; nearly all actives have a fitted effect of over 55% in size
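Readout is total intensity of Hoechst-stained nuclei, excited at 405 nm and collected at 500-530 nm. Compound treatment lasted 48 hr at 37 C in 5% CO2 before staining.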
TDP1 cell noCPT = qHTS for Inhibitors of human tyrosyl-DNA phosphodiesterase 1 (TDP1): qHTS in cells in absence of CPT | Potency, µM (series often up to 46.2 µM), for inactives: top-dose activity change, negative = growth inhibition, actives largely listed as inhibitors | DT40 Tdp1-/- hTDP1 cells, no CPT, ATP luminescence, 48 h | actives 15% (n = 420,000) | AID 686978, 2013; note: potency is the fitted concentration of half-maximal effect; % is set by controls: 0 for no effect and ±100 for the full control effect; nearly all actives have a fitted effect of over 55% in size
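Stably hTDP1-transfected Tdp1-null chicken DT40 cells were treated with library compounds minus camptothecin and grown for at least 48 hr at 37 °C, after which cellular ATP was quantified by luminescence.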
DT40 TDP1 CPT = DT40-hTDP1 cell growth loss with CPT; chicken DT40 Tdp1-/-;hTDP1 cells + 20 nM CPT, ATP luminescence, 48 h; Potency, µM (titrated, usually from 46.2 µM), without a hit: at the top dose activity change, negative = growth inhibition, hits mostly inhibitors; AID 686979; actives 12% (n = 420,000); note: potency is the fitted concentration of half-maximal effect; % is set by controls: 0 for no effect and ±100 for the full control effect; nearly all actives have a fitted effect of over 55% in size
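Cell growth measured by CellTiter-Glo luminescence after a minimum 48 h, 37 C compound exposure with 20 nM CPT in Tdp1-knockout DT40 cells stably expressing hTDP1, seeded 400/well; qHTS titration format.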
MCF10A rerep = inducers of DNA re-replication in MCF 10A breast cells; actives 2.9% (n = 350,000); MCF 10A DNA re-replication, Hoechst nuclear intensity, 48 h; Potency, µM (top dose mostly 46.1 µM), for inactives: at the highest dose activity, positive = re-replication, actives largely listed as activators; note: potency is the fitted concentration of half-maximal effect; % of control where 0% means no effect; nearly all actives have a fitted effect of over 50% in size
Starred values were filed as active, the others as inactive; ? = inconclusive; nt = no result shown. Unless noted, calls come from the whole dose curve; as a rule, active = well fitted curve in the direction sought with a large enough effect; inconclusive = small, poorly fitted or top-dose-only effect, or another doubt; inactive = no such curve, though single readings can be large; an effect the other way counts as inactive or inconclusive.

SMILES	IL1B secr inh	BCR signal inh	SW480 rerep	TDP1 cell noCPT	DT40 TDP1 CPT	MCF10A rerep
COc1coc(C(O)C[N+](=O)[O-])cc1=O (stereo not drawn)	26	0%	238%	?	29µM*	-2%
O=c1c(CCc2ccccc2)nc2cnc(N3CCOCC3)nc2n1Cc1ccc(F)cc1	nt	nt	nt	-2%	-13%	nt
CC[C@@]12C(=O)N(c3ccc(C)cc3)C(=O)N1[C@H](c1ccc(OC)cc1)[C@@H]1C(=O)N(C(C)(C)C)C(=O)[C@@H]12	14	12%	7%	1%	13%	-6%
CC(C)c1ccccc1NC(=S)NC(C)c1ccccc1 (stereo not drawn)	-10	5%	?	16µM*	?	5%
COCCn1c(Cc2ccccc2)nnc1SCC(=O)N1CCCC1=O	7	1%	-3%	16%	-6%	25%
CC1(C(=O)Nc2ccc3c(c2)OCCO3)CCN1Cc1ccc2ccccc2c1 (stereo not drawn)	-21	nt	nt	-64%	?	nt
CCc1nc(C)ccc1OCC(=O)N1CCc2c([nH]c3ccccc23)C1c1ccccn1 (stereo not drawn)	?	-8%	-20%	23µM*	21µM*	2%
COc1cc2c(=O)c(S(=O)(=O)c3ccccc3)cn(CC(=O)Nc3ccccc3C)c2cc1OC	nt	nt	nt	0%	-5%	nt
CC(C)C(C(=O)Nc1nccs1)c1ccc(Cl)cc1 (stereo not drawn)	0	9%	-2%	?	?	-2%
Cc1ccc(NC(=O)CCNS(=O)(=O)c2cccc3nsnc23)cc1F	-2	14%	-10%	-29%	3%	5%
CCOC(=O)c1c(NC(=O)c2ccccc2)sc2c(O)c(CN(CC)CC)ccc12	0	?	8%	18µM*	23µM*	?
O=C(CCN1C(=O)/C(=C/c2ccccc2Cl)SC1=S)NN1CCOCC1	-20	?	24%	?	?	3%
COc1ccc(CN(Cc2cc3cc4c(cc3[nH]c2=O)OCO4)C(=O)NC2CCCCC2)cc1	-27	?	10%	23µM*	18µM*	7%
O=C(Nc1ccc2nc(-c3cccnc3)[nH]c2c1)c1ccco1	-17	11%	-6%	-28%	?	0%
CCOc1ncccc1C(=O)Nc1cc(S(=O)(=O)N2CCCCC2)ccc1Cl	-5	0%	-4%	-25%	-21%	4%
CCC(C)OC(=O)c1[nH]c2c(c1C)C(=O)CC(c1ccc(N(C)C)cc1)C2 (stereo not drawn)	8	5%	?	15µM*	23µM*	?
CCOC(=O)c1c(-c2ccccc2Cl)csc1NC(=O)CSc1nc(C)cc(=O)[nH]1	0	?	23µM*	-26%	-10%	?
CCN(CC)S(=O)(=O)c1ccc(NC(=O)[C@H](CCSC)N2Cc3ccccc3C2=O)cc1	nt	nt	nt	23µM*	?	nt
O=c1c2ccccc2nc2ccc(NCc3ccco3)nn12	-26	?	-2%	?	?	0%
COc1cc(CCNc2ccc3nnc(-c4ccccc4)n3n2)cc(OC)c1OC	28	-9%	2%	10µM*	16µM*	1%
CC1CCCN(S(=O)(=O)c2ccc(S(=O)(=O)N3CCCN(Cc4ccccc4)C3)cc2)C1 (stereo not drawn)	-3	1%	-10%	?	16µM*	16%
COc1ccc(C(=O)c2ccc(Cl)c([N+](=O)[O-])c2)cc1	-101*	?	0.82µM*	0.73µM*	0.82µM*	3.7µM*
CCCN(CCC)C(=O)CSc1nc2n[nH]c(C)c2c(=N)n1-c1ccc(OC)cc1	-12	?	0%	10µM*	13µM*	?
Cn1c(CSCc2ccc(Cl)c(Cl)c2)n[nH]c1=S	-5	-18%	2%	23µM*	?	8%
O=C(Nc1ccc2c(c1)OCO2)C(=O)c1c[nH]c2ccccc12	-8	?	2%	-8%	-9%	16%
